# Experimental data published in PubChem BioAssay AID1159580 (chemical genetic matrix, 2015).
# Where “and” joins values, the source holds several entries; their conditions need not be identical. Identical values can stand only once. Hit rate of the full screen: of about 5,500 compounds, about 2,000 (36%) were called active. Not shown: some 18% with an inconclusive outcome. The list shows a part of the results. Values without a mark were called inactive. Cut-off read from the data, not from the text of the source: active = normalized growth mostly below about 0.91 (no sharp cut-off); inconclusive = no clear call, values can overlap the other calls; inactive = mostly above about 0.92.
# Assay: chemical genetic growth profiling, strain panel (AID 1159580);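 note: tested at 20 µM; growth read once vehicle control cultures reached saturation at 30 °C; 1 = growth at the plate median or of vehicle wells; lower values mean less growth of the strain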
# Settings: growth OD
smiles,measurement,setting,value
CCC1(c2ccc(N)cc2)CCC(=O)NC1=O (stereo not drawn),normalized growth,"S. cerevisiae deletion strains, locus YJR075W, strain HOC1, active compounds read low",0.998
same,normalized growth,"S. cerevisiae deletion strains, locus YKL009W, strain mrt4, active compounds read low",1.01
same,normalized growth,"S. cerevisiae deletion strains, locus YKL068W, active compounds read low",1
same,normalized growth,"S. cerevisiae deletion strains, locus YKL085W, strain MDH1 (second series), active compounds read low",1
same,normalized growth,"S. cerevisiae deletion strains, locus YKL085W, strain MDH1, active compounds read low",1
same,normalized growth,"S. cerevisiae deletion strains, locus YKL160W, strain elf1, active compounds read low",0.939
same,normalized growth,"S. cerevisiae deletion strains, locus YKR001C, strain vps1, active compounds read low",0.995
same,normalized growth,"S. cerevisiae deletion strains, locus YKR026C, strain gcn3, active compounds read low",0.961
same,normalized growth,"S. cerevisiae deletion strains, locus YKR091W, strain srl3, active compounds read low",0.977
same,normalized growth,"S. cerevisiae deletion strains, locus YLL001W, strain dnm1, active compounds read low",0.903
same,normalized growth,"S. cerevisiae deletion strains, locus YLL026W, active compounds read low",0.956
same,normalized growth,"S. cerevisiae deletion strains, locus YLL041C, strain sdh2, active compounds read low",0.968
same,normalized growth,"S. cerevisiae deletion strains, locus YLR027C, strain aat2, active compounds read low",0.94
same,normalized growth,"S. cerevisiae deletion strains, locus YLR039C, strain RIC1, active compounds read low",1.02
same,normalized growth,"S. cerevisiae deletion strains, locus YLR058C, strain SHM2, active compounds read low",1.01
same,normalized growth,"S. cerevisiae deletion strains, locus YLR102C, strain apc9, active compounds read low",0.992
same,normalized growth,"S. cerevisiae deletion strains, locus YLR113W, strain HOG1, active compounds read low",1.06
same,normalized growth,"S. cerevisiae deletion strains, locus YLR221C, strain rsa3, active compounds read low",0.99
same,normalized growth,"S. cerevisiae deletion strains, locus YLR258W, strain gsy2, active compounds read low",0.992
same,normalized growth,"S. cerevisiae deletion strains, locus YLR262C, strain YPT6 (second series), active compounds read low",0.999
same,normalized growth,"S. cerevisiae deletion strains, locus YLR262C, strain YPT6, active compounds read low",1.03
same,normalized growth,"S. cerevisiae deletion strains, locus YLR268W, strain sec22, active compounds read low",1.01
same,normalized growth,"S. cerevisiae deletion strains, locus YLR320W, strain mms22, active compounds read low",0.978
same,normalized growth,"S. cerevisiae deletion strains, locus YLR330W, strain CHS5, active compounds read low",1.01
same,normalized growth,"S. cerevisiae deletion strains, locus YLR342W, strain FKS1 (second series), active compounds read low",1.02
same,normalized growth,"S. cerevisiae deletion strains, locus YLR342W, strain FKS1, active compounds read low",0.926
same,normalized growth,"S. cerevisiae deletion strains, locus YLR357W, strain rsc2, active compounds read low",0.917
same,normalized growth,"S. cerevisiae deletion strains, locus YLR370C, strain arc18, active compounds read low",0.969
same,normalized growth,"S. cerevisiae deletion strains, locus YLR371W, strain rom2, active compounds read low",0.997
same,normalized growth,"S. cerevisiae deletion strains, locus YLR384C, strain iki3, active compounds read low",0.972
same,normalized growth,"S. cerevisiae deletion strains, locus YLR418C, strain cdc73, active compounds read low",1
same,normalized growth,"S. cerevisiae deletion strains, locus YML016C, strain PPZ1, active compounds read low",1.01
same,normalized growth,"S. cerevisiae deletion strains, locus YML032C, strain rad52, active compounds read low",1
same,normalized growth,"S. cerevisiae deletion strains, locus YML120C, strain ndi1, active compounds read low",0.93
same,normalized growth,"S. cerevisiae deletion strains, locus YML124C, strain tub3, active compounds read low",0.985
same,normalized growth,"S. cerevisiae deletion strains, locus YMR058W, strain fet3, active compounds read low",0.944
same,normalized growth,"S. cerevisiae deletion strains, locus YMR078C, strain ctf18, active compounds read low",0.997
same,normalized growth,"S. cerevisiae deletion strains, locus YMR125W, strain sto1, active compounds read low",0.988
same,normalized growth,"S. cerevisiae deletion strains, locus YMR129W, active compounds read low",0.969
same,normalized growth,"S. cerevisiae deletion strains, locus YMR205C, strain PFK2, active compounds read low",1
same,normalized growth,"S. cerevisiae deletion strains, locus YMR223W, strain ubp8, active compounds read low",0.993
same,normalized growth,"S. cerevisiae deletion strains, locus YMR231W, strain pep5, active compounds read low",0.973
same,normalized growth,"S. cerevisiae deletion strains, locus YMR263W, strain SAP30, active compounds read low",1
same,normalized growth,"S. cerevisiae deletion strains, locus YMR307W, strain GAS1, active compounds read low",0.942
same,normalized growth,"S. cerevisiae deletion strains, locus YNL067W, strain RPL9B, active compounds read low",0.997
same,normalized growth,"S. cerevisiae deletion strains, locus YNL071W, strain lat1, active compounds read low",0.986
same,normalized growth,"S. cerevisiae deletion strains, locus YNL128W, strain TEP1, active compounds read low",1.01
same,normalized growth,"S. cerevisiae deletion strains, locus YNL153C, strain GIM3, active compounds read low",1.02
same,normalized growth,"S. cerevisiae deletion strains, locus YNL175C, strain NOP13, active compounds read low",0.992
same,normalized growth,"S. cerevisiae deletion strains, locus YNL183C, strain NPR1, active compounds read low",0.974
same,normalized growth,"S. cerevisiae deletion strains, locus YNL197C, strain WHI3, active compounds read low",0.987
same,normalized growth,"S. cerevisiae deletion strains, locus YNL209W, strain ssb2, active compounds read low",0.997
same,normalized growth,"S. cerevisiae deletion strains, locus YNL224C, strain SQS1, active compounds read low",1.02
same,normalized growth,"S. cerevisiae deletion strains, locus YNL233W, strain BNI4, active compounds read low",0.994
same,normalized growth,"S. cerevisiae deletion strains, locus YNL248C, strain rpa49, active compounds read low",0.955
same,normalized growth,"S. cerevisiae deletion strains, locus YNL250W, strain rad50, active compounds read low",1
same,normalized growth,"S. cerevisiae deletion strains, locus YNL271C, strain bni1, active compounds read low",0.995
same,normalized growth,"S. cerevisiae deletion strains, locus YNL298W, strain CLA4, active compounds read low",0.992
same,normalized growth,"S. cerevisiae deletion strains, locus YNL307C, strain MCK1, active compounds read low",0.999
same,normalized growth,"S. cerevisiae deletion strains, locus YNL322C, strain KRE1 (second series), active compounds read low",0.973
same,normalized growth,"S. cerevisiae deletion strains, locus YNL322C, strain KRE1, active compounds read low",0.996 and 1.02
same,normalized growth,"S. cerevisiae deletion strains, locus YNR049C, strain mso1, active compounds read low",0.971
same,normalized growth,"S. cerevisiae deletion strains, locus YNR052C, strain pop2, active compounds read low",0.988
same,normalized growth,"S. cerevisiae deletion strains, locus YOL012C, strain htz1",0.83
same,normalized growth,"S. cerevisiae deletion strains, locus YOL147C, strain pex11, active compounds read low",0.999
same,normalized growth,"S. cerevisiae deletion strains, locus YOR001W, strain rrp6, active compounds read low",0.934
same,normalized growth,"S. cerevisiae deletion strains, locus YOR061W, strain CKA2, active compounds read low",1.02
same,normalized growth,"S. cerevisiae deletion strains, locus YOR069W, strain VPS5, active compounds read low",1
same,normalized growth,"S. cerevisiae deletion strains, locus YOR070C, strain gyp1, active compounds read low",0.987
same,normalized growth,"S. cerevisiae deletion strains, locus YOR080W, strain dia2, active compounds read low",0.958
same,normalized growth,"S. cerevisiae deletion strains, locus YOR083W, strain WHI5 (second series), active compounds read low",1.02
same,normalized growth,"S. cerevisiae deletion strains, locus YOR083W, strain WHI5, active compounds read low",0.922
same,normalized growth,"S. cerevisiae deletion strains, locus YOR106W, strain vam3, active compounds read low",0.899
same,normalized growth,"S. cerevisiae deletion strains, locus YOR136W, strain idh2, active compounds read low",0.983
same,normalized growth,"S. cerevisiae deletion strains, locus YOR144C, strain elg1, active compounds read low",1
same,normalized growth,"S. cerevisiae deletion strains, locus YOR184W, strain ser1, active compounds read low",1.02
same,normalized growth,"S. cerevisiae deletion strains, locus YOR231W, strain MKK1, active compounds read low",1.05
same,normalized growth,"S. cerevisiae deletion strains, locus YOR265W, strain rbl2, active compounds read low",0.966
same,normalized growth,"S. cerevisiae deletion strains, locus YOR270C, strain vph1, active compounds read low",0.977
same,normalized growth,"S. cerevisiae deletion strains, locus YOR290C, strain snf2, active compounds read low",0.995
same,normalized growth,"S. cerevisiae deletion strains, locus YOR316C, strain cot1, active compounds read low",0.996
same,normalized growth,"S. cerevisiae deletion strains, locus YPL051W, strain arl3, active compounds read low",0.962
same,normalized growth,"S. cerevisiae deletion strains, locus YPL078C, strain atp4, active compounds read low",0.89 (active)
same,normalized growth,"S. cerevisiae deletion strains, locus YPL106C, strain sse1, active compounds read low",1
same,normalized growth,"S. cerevisiae deletion strains, locus YPL240C, strain hsp82, active compounds read low",0.983
same,normalized growth,"S. cerevisiae deletion strains, locus YPL241C, strain CIN2, active compounds read low",1 and 1.01
same,normalized growth,"S. cerevisiae deletion strains, locus YPL256C, strain CLN2, active compounds read low",1.07
same,normalized growth,"S. cerevisiae deletion strains, locus YPR119W, strain clb2, active compounds read low",0.991
same,normalized growth,"S. cerevisiae deletion strains, locus YPR141C, strain kar3, active compounds read low",1
same,normalized growth,"S. cerevisiae deletion strains, locus YPR163C, strain tif3, active compounds read low",1
same,normalized growth,"S. cerevisiae deletion strains, locus YPR167C, strain met16, active compounds read low",0.997
same,normalized growth,"S. cerevisiae deletion strains, strain wtn01, active compounds read low",0.985
same,normalized growth,"S. cerevisiae strains, strain wild type, active compounds read low",1.01
